Results on 20 molecules are retold here after PubChem BioAssay AID868 (SRMLSC, 2007).

The whole screen tested about 190,000 compounds, of which about 3,500 (1.8%) were called active. The list comes from a sample in which actives are over-represented; it also holds similar structures and randomly drawn compounds. Values without a mark were called inactive.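 Rule for the calls: active = inhibition above a set limit, 3 SD over mean compound inhibition (cut at about 8.4% in these data); inactive = the rest.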

A short description of this test: RAM signaling blockers in budding yeast – dse1pr::URA3 reporter, 5-FOA selection, primary screen (AID 868).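 Note: 0% = DMSO-only wells with no growth and 100% = 10 µM 1-NA-PP1 full growth; inhibition rescues growth on 5-FOA so higher OD means more RAM inhibition.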 The following applies: S. cerevisiae dse1pr::URA3 reporter, 5-FOA growth OD615, 2 d; at 50 µM; hits give high values.
`CCOC(=O)C1SC2(C(F)(F)C(F)F)CC1(O)c1c(c(OC)c3occc3c1OC)O2` (stereo not given): the inhibition is 9.36% (active).
With `O=C(Nc1cccc2ccccc12)N1CCC2(CC1)OCCO2`, the inhibition is 1.87%.
The figure for `O=C(NC(c1ccc(Cl)cc1)P(=O)(Oc1ccccc1)Oc1ccccc1)OCc1ccccc1` (stereo not given) is 11.3% (active); for `NC(=O)Cn1cc(C(=O)c2ccccc2F)c2ccccc21` it is 4.57%; for `CC(Cc1cccs1)NCc1ccc(Cl)cc1` (stereo not given) it is 1.87%.
As to `CC1CCCCN1Cc1cccnc1` (stereo not given), the inhibition was 1.23%.
To `CC1=CC(=Cc2sc3ccccc3[n+]2C)C=C(C)O1` belongs 0.13%; to `COC(=O)N1C(c2ccccc2)C1c1ccccc1` (stereo not given), 0.12%.
To `Cc1ccc(-c2nn(CCC#N)cc2C(=O)O)cc1C` belongs -0.13%.
To `CC(=O)Nc1ccccc1C(=O)OCC(=O)c1cccc2ccccc12` belongs 9.49% (active); to `CN1CCN(C(=S)SCC(=O)Nc2ccc(Cl)cc2C(=O)c2ccccc2)CC1`, -0.25%.
In the case of `Cc1ccnc(-n2c(C)cc(/C=C3\C(=O)NC(=S)N(C)C3=O)c2C)c1`, the inhibition is 1.13%.
As to `O=C(COC(=O)c1ccccc1)Nc1ccc(Cl)cc1C(=O)c1ccccc1`, the inhibition is 8.43% (active).
The figure for `OCC#CC[N+]1(CC#Cc2ccccc2)CCCC1` is 2.58%.
For `Cc1ccc(-c2cc(C(=O)N3CCC4(CC3)OCCO4)no2)cc1`, the inhibition was -1.75%.
For the molecule `CN(C)P(=S)(Nc1ccccc1)C(Cl)(Cl)Cl` (stereo not given), the inhibition is 1.76%.
To `COc1ccc(NC(=O)N2CCC3(CC2)OCCO3)c(OC)c1` belongs 4.37%; to `O=C(CCNS(=O)(=O)c1ccccc1)Nc1ccc(Cl)cc1C(=O)c1ccccc1`, 2.12%; to `O=C(Nc1cccc(OC(=O)N2CCCCC2)c1)N1CCOCC1`, -1.26%.
The figure for `C=CCN(CC=C)C(=O)Nc1ccc(OCC)cc1` is 1.22%.

Broadly, the inhibition is the change of the read-out against control, counted positive when it falls.
